{"source": "PubChem BioAssay (NCI)", "note": "Several values for one entry are separate records, joined by “and”; a condition that tells them apart may be missing. Equal entries are not always repeated. Compounds without any hit were thinned out: in the full panel of roughly 83,000, 20% have a hit.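 The test compound was applied at a single concentration to cells in 96-well plates for 48 hours, and percent growth was recorded.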 Unmarked numbers belong to inactive results. Activity calls are given as the source filed them. Rule for the calls: active = growth percent below 10; inactive = the rest.", "data": [{"tested_on": "MDA-MB-468 breast", "assay": "NCI-60 one-dose screen, 48 h (100 = growth as untreated, 0 = no growth, -100 = all killed)", "details": "10 µM unless noted", "values": [{"smiles": "CCOC(=O)c1ccc2c(c1)[n+](=O)c(C(=O)c1ccc3ccccc3c1)c(C(F)(F)F)n2[O-]", "growth": "-92.6% (active)"}, {"smiles": "COc1cc(C2=NN(C(C)=O)C(c3ccc(N4CCOCC4)cc3)C2)cc(OC)c1OC", "note": "(stereo not given)", "growth": "96.7%"}, {"smiles": "COC(=O)/C=C/c1cc(O)c2c(c1)C(C(=O)OC)C(c1ccc(O)c(O)c1)O2", "note": "(stereo not given)", "growth": "27.3% and 17.6%"}, {"smiles": "COc1ccc(/C=c2\\c(=O)n(-c3ccccc3)c3nn4c(=O)c(=O)[nH]nc4n23)cc1", "growth": "112%"}, {"smiles": "Cn1cc(-c2nc(-c3c[nH]c4ccncc34)cs2)c2cc(Br)ccc21", "growth": "-71.8% (active)"}, {"smiles": "Cc1cc(C)c2nc(Nc3nc(C)c(C)c(=O)[nH]3)nc(C)c2c1", "growth": "-35.8% (active)"}, {"smiles": "COc1ccc(NC(=O)CSc2nnc(-c3cc(-c4ccccc4)nc4ccccc34)n2-c2ccccc2)cc1", "growth": "97.3%"}, {"smiles": "CC(CN(C)C)Oc1ccc(OC(C)CN(C)C)c2c1C(=O)c1ccccc1C2=O", "note": "(stereo not given)", "growth": "33.2%"}, {"smiles": "CCCCCCCCOC(=O)C(C)OC(=O)OCCOCCOC(=O)OC(C)C(=O)OCCCCCCCC", "note": "(stereo not given)", "growth": "98.6%"}, {"smiles": "COc1ccc2cc(-c3nc(C)c(C(C)=O)c(-c4ccc(C)cc4)n3)ccc2c1", "growth": "74.4%"}, {"smiles": "CCN(CC)CCC(CNc1ccnc2cc(Cl)ccc12)c1ccccc1", "note": "(stereo not given)", "growth": "-35.6% (active)"}, {"smiles": "Cc1c(Cl)cccc1NC(=O)c1sc2nc3c(cc2c1N)CCCCC3", "growth": "22.4%"}, {"smiles": "O=C1CNc2cc(Cl)ccc2N1", "growth": "117%"}, {"smiles": "CNc1sc(S(=O)(=O)NC)nc1S(=O)(=O)c1ccc(C)cc1", "growth": "86.3%"}, {"smiles": "N#Cc1c(-c2cccs2)cc(-c2cnccn2)nc1SCC(=O)c1ccc(F)cc1", "growth": "101%"}, {"smiles": "Cc1cccc(NCS(=O)(=O)O)c1", "growth": "93.7%"}, {"smiles": "COc1nc(N(C)O)nc(N(C)O)n1", "growth": "29.4%"}, {"smiles": "Cc1cc2nc(-c3ccccc3)c(-c3ccccc3)nc2cc1C", "growth": "106%"}, {"smiles": "O=CN1N=C(c2ccc(Cl)cc2)CC1c1cccc(Nc2ccnc3cc(Cl)ccc23)c1", "note": "(stereo not given)", "growth": "-0.854% (active)"}, {"smiles": "COc1ccc2nc(-c3ccc(OC)c(OC)c3)cc(-c3nnc(SCC(=O)Nc4ccc(C(C)=O)cc4)o3)c2c1", "growth": "103%"}, {"smiles": "CN1CCN(C(=O)/C=C/c2ccc([N+](=O)[O-])o2)CC1", "growth": "77.4%"}, {"smiles": "COc1cc2cc(Oc3ccc(NC(=O)Nc4ccc(Cl)c(C(F)(F)F)c4)cc3)c(C)nc2cc1OCCN1CCOCC1", "growth": "-13.5% (active)"}, {"smiles": "Cc1nn(-c2ccc(-c3ccc(OC(F)(F)F)cc3)cc2)c2nc(Cc3ccccc3)nc(N)c12", "growth": "46%"}, {"smiles": "O=C(N/N=C/c1ccccc1Cl)C(=O)Nc1cccc(C(F)(F)F)c1", "growth": "89.1%"}, {"smiles": "Clc1ccc2nc(-c3ccc(-c4ccc(/C=N/NC5=NCCN5)cc4)s3)cn2c1", "growth": "96.1%"}, {"smiles": "Cc1cc2nc3c4cc(C#N)ccc4n(CCN(C)C)c3nc2cc1C", "growth": "-41.7% (active)"}, {"smiles": "COc1cc2nc(Cl)nc(NCCO)c2cc1OC", "growth": "99.2%"}, {"smiles": "C[C@]12CCc3nc(Nc4cccc(O)c4)sc3C1=CC[C@@H]1[C@@H]2CC[C@]2(C)/C(=N\\NC(N)=S)CC[C@@H]12", "growth": "-32.7% (active)"}, {"smiles": "O=C(c1ccccc1)c1cc2ccccc2oc1=O", "growth": "97.3%"}, {"smiles": "N#Cc1ccc(O)c(C2=NCC(c3ccccc3)O2)c1", "note": "(stereo not given)", "growth": "32.3%"}, {"smiles": "COc1ccc(-c2nc(NC(=O)CS(=O)(=O)c3ccc(F)cc3)sc2C)cc1", "growth": "32%"}, {"smiles": "CC(=O)O[C@H]1C[C@@H]2C(C)(C)C(=O)CC[C@@]2(C)c2ccc(C(C)C)cc21", "growth": "105%"}, {"smiles": "C/C(=N\\O)[C@@H]1CC[C@]2(CO)CC[C@]3(C)[C@H](CC[C@@H]4[C@@]5(C)CCCNC(C)(C)[C@@H]5CC[C@]43C)[C@@H]12", "growth": "74.6%"}, {"smiles": "Cc1ccc(NC(=O)c2ccc(CN3CCN(C)CC3)cc2)cc1Oc1ccc(-c2[nH]nc3ncnc(N)c23)cc1", "growth": "59.3%"}, {"smiles": "CN(C)c1ccc2cc(-c3nc4ccccc4s3)c(N)nc2c1", "growth": "56.9%"}, {"smiles": "Cn1nccc1Nc1nccc(-c2ccn([C@H](CO)c3ccc(Cl)c(F)c3)c(=O)c2)n1", "growth": "129%"}, {"smiles": "CCCCC1=C(P(=O)(O)O)N[C@H](C(=O)O)CS1", "growth": "89.1%"}, {"smiles": "CNCCCC12CCC(c3ccccc31)c1ccccc12", "growth": "29.4%"}, {"smiles": "C[C@@H]1C(=O)N(C[C@H](Cc2ccccc2)N(Cc2ccccc2)Cc2ccccc2)[C@]1(Cc1ccccc1)C(=O)OC(C)(C)C", "growth": "10.7%"}, {"smiles": "O=C(N/N=c1/ccoc2cccnc12)N1CCN(c2ncccn2)CC1", "growth": "2.98% (active)"}]}]}
